Where “and” joins values, the source holds several entries; their conditions need not be identical. Identical values can stand only once. In all, about 140,000 compounds went through this assay and about 80 (0.06%) were called active. This is one part of a sample in which actives are shown more often than they occur. No stated cut-off is given here; in the data, active means displacement above about 50%; inactive means the rest. Some compounds were tested as several samples or in several runs, with calls that do not always agree.

Here are results for 94 molecules from PubChem BioAssay AID583 (Sanford-Burnham Center for Chemical Genomics, 2007).

This assay deals with Heat shock 70 kDa protein 1A (Homo sapiens) (UniProt P0DMV8). As to the kind of experiment: Hsp70 inhibitors, probe displacement, primary screen, biochemical, fluorescence polarization (AID 583).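 Further: plate controls were vehicle for no effect and reference ligand for full effect.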 The conditions noted are these: mP, at 20 µM, stronger effect = higher value.
Heat shock 70 kDa protein 1A (Homo sapiens), sequence (P0DMV8 whole entry, looked up): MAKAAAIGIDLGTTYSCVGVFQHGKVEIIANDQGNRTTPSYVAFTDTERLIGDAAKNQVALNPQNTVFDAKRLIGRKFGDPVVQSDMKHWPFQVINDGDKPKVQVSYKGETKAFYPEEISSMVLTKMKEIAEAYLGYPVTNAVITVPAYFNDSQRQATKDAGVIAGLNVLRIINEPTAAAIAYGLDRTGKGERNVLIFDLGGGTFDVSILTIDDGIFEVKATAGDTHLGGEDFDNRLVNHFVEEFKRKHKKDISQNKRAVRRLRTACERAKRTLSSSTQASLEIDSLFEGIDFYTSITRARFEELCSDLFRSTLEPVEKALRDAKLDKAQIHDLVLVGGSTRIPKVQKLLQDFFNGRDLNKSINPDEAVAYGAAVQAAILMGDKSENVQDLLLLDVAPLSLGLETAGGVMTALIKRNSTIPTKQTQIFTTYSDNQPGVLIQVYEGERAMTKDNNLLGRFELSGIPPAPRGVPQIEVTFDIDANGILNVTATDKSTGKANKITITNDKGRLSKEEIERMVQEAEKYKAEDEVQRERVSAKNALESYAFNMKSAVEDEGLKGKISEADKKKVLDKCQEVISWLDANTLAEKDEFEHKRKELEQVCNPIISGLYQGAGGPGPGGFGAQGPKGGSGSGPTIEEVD
For `O=C(O)C1Nc2c(C(=O)N3CCCC3)cccc2C2C=CCC12` (centres undefined), the displacement was 11.2% (inactive). `O=C1c2ccccc2C(=O)N1/N=C/c1ccc(O)cc1O`: the displacement is -1.5% (inactive).

Take `CC(C)(C)c1ccc(OCC(=O)O)cc1`: the displacement was 4.2% (inactive). Under `N#Cc1c(NC(=O)CCCN2C(=O)c3ccccc3C2=O)sc2c1CCCC2` stands 2.9% (inactive); under `CC(C)c1c(O)nc(SCC(=O)Nc2ccc3c(c2)CCC3)[nH]c1=O`, 1.5% (inactive). Consider `COc1cccc(C2NC(=O)NC(C)=C2C(=O)OCCc2ccccc2)c1OC` (centres undefined), for which the displacement is -3% (inactive). In the case of `C=CCN1C(=O)/C(=C\c2ccc([N+](=O)[O-])o2)C(=O)NC1=S` it was 95.9% (active). Take `COC(=O)c1ccc(C(=O)OC)c(NC(=O)CSc2nnc(-c3ccccc3Cl)o2)c1`: the displacement is 1.6% (inactive). As for `Cc1ccc(C(=O)O/N=C(\N)c2ccccn2)cc1`, the displacement is 0.2% (inactive). In the case of `COc1cc(NC(=O)c2ccc3c(c2)OCCO3)ccc1NC(=O)c1ccco1` it was -0.4% (inactive); in that of `Cc1ccc(C)n1-c1ccc(Br)cc1C(=O)O`, 7.4% (inactive). With `Cc1nn(-c2ccc(F)cc2)c(C)c1NS(=O)(=O)c1ccc(Cl)cc1`, the displacement was 1% (inactive). Under `CC(=O)NS(=O)(=O)c1ccc(NC(=O)c2ccc([N+](=O)[O-])cc2)cc1` stands 6.8% (inactive). For `O=C1NC(=S)S/C1=C/c1cc(Br)ccc1OCc1ccccc1Cl`, the displacement was 4.3% (inactive).

Take `Oc1c(Cl)cc(Cl)cc1Sc1cc(Cl)cc(Cl)c1O`: the displacement is 7.6% (inactive).

For `Oc1[nH]c2ccccc2c1N=Nc1nc(-c2ccccc2)c2cc(Br)ccc2n1`, the displacement is -0.1% (inactive).

Turning to `C=CCN1C(=O)/C(=C\c2ccc(-c3ccc([N+](=O)[O-])cc3)o2)C(=O)NC1=S`, the displacement was 2.8% (inactive).

As for `O=C1c2cccc3cccc(c23)C(=O)N1c1ccc2c(c1)OCO2`, the displacement was -2.6% (inactive). In the case of `O=C(O)CCN1C(=O)/C(=C2\C(=O)N(Cc3ccccc3Cl)c3ccccc32)SC1=S` it was 53.2% (active); in that of `O=C1NC(=S)N/C1=C/c1ccc(-c2cc([N+](=O)[O-])ccc2Cl)o1`, 17.3% (inactive). Take `O=C(CCn1nnc2ccccc2c1=O)NCC1CCC(C(=O)O)CC1` (centres undefined): the displacement was 2% (inactive). In the case of `COc1ccccc1NC1=NC2(CCCCC2)N=C(N)N1` it was 97.6% (active); in that of `Nc1cc(S(=O)(=O)O)cc2cccc(S(=O)(=O)O)c12`, 4.7% (inactive); in that of `COc1ccc2[nH]c(=O)c(CN(C(=O)c3ccco3)C3CCCCC3)cc2c1`, -0.4% (inactive). Under `N#Cc1cccc(-n2c(-c3ccccc3)nnc2-c2ccccc2)c1C#N` stands -2.8% (inactive); under `O=C(Nc1ccc(N2CCOCC2)cc1)Nc1ccc2nc(-c3ccco3)c(-c3ccco3)nc2c1`, 1.1% (inactive).

In the case of `COCCOC(=O)c1ccc(NC(=O)COc2ccc(C)c(C)c2)cc1`, the displacement was 86.3% (active). In the case of `CCCN1C(=O)/C(=C2\SC(=S)N(CCC(=O)O)C2=O)c2ccccc21` it was -0.7% (inactive). In the case of `CCC(c1nnc(SCc2nc3ccccc3s2)n1Cc1ccccc1)N(C)C` (centres undefined) it was -2.1% (inactive); in that of `COc1cc(C(=O)O)c(-n2c(C)ccc2C)cc1OC`, 6.6% (inactive); in that of `CCCOc1c(Cl)cc(/C=C2/SC(=S)NC2=O)cc1OC`, 1.3% (inactive).

Take `O=C(COc1ccc([N+](=O)[O-])cc1)Nc1cccc(Cl)c1Cl`: the displacement is 2.1% (inactive). Under `O=C1NN(c2cccc(Cl)c2)C(=O)/C1=C\c1ccc(-c2cccc(C(=O)O)c2)o1` stands 55.5% (active); under `COc1ccc(Cn2c3nc4ccccc4nc3c3c(=O)n(Cc4ccco4)cnc32)cc1`, -6% (inactive); under `O=C(O)COc1ccc(N2C(=O)C=CC2=O)cc1`, 0.9% (inactive).

For the molecule `COc1ccc(OC)c(NC2=NC3(CCCCC3)N=C(N)N2)c1`, the displacement is -6.7% (inactive) and 3.4% (inactive).

As for `C/C(=N\NC(=O)c1cc(-c2cccc([N+](=O)[O-])c2)n[nH]1)c1ccccc1O`, the displacement is -0.9% (inactive). Turning to `Cc1ccc(C(=O)O)cc1-n1c(C)ccc1C`, the displacement was 67.8% (active). With `Cc1ccc(C)n1Cc1ccc(C(=O)O)cc1`, the displacement was 103% (active) and 21.6% (inactive). Under `COc1ccccc1/C=N/NC(=O)C(=O)NCc1ccccn1` stands -2.8% (inactive); under `CCN(CC)CCCOc1c(Cl)cccc1Cl`, 0.3% (inactive); under `CC(C)Oc1c(I)cc(I)cc1/C=C(/C#N)c1nc2ccccc2[nH]1`, -0.1% (inactive). For `Cc1cc(NC(=O)CN2CCN(c3ccccc3F)CC2)nc2c1c(=O)oc1ccccc12`, the displacement was 1.7% (inactive). For `Cc1ccc(N2C(=O)C3CC=C(c4ccccc4)CC3C2=O)cc1` (centres undefined), the displacement was -0.4% (inactive). In the case of `COc1ccc(N2C(=O)NC(=O)/C(=C\c3cccc(OC)c3OC)C2=O)cc1` it was -4.3% (inactive); in that of `Nc1nc(CSc2nc3ccccc3[nH]2)cs1`, -1.6% (inactive); in that of `O=C(Nc1ccc2nc(-c3cccs3)c(-c3cccs3)nc2c1)NC1CC1`, 2.3% (inactive). Turning to `CC(C)c1ccc(-c2nc(N)c3c(=O)oc4ccccc4c3n2)cc1`, the displacement was 0.4% (inactive). In the case of `O=[N+]([O-])c1ccc(C2Nc3ccc([N+](=O)[O-])cc3C3C=CCC32)cc1` (centres undefined), the displacement is 0.4% (inactive). In the case of `O=C(COc1ccc(Cl)cc1Cl)NNC(=O)CN1C(=O)/C(=C/c2ccc(Cl)cc2Cl)SC1=S` it was 0.4% (inactive).

Regarding `COc1ccc(OC)c(NC2=NC3(CCCC3)N=C(N)N2)c1`, the displacement is 0.2% (inactive) and -1.2% (inactive). In the case of `CCc1ccccc1NC(=O)CN(c1ccc(OC)c(Cl)c1)S(C)(=O)=O` it was -3.3% (inactive).

`O=C1c2oc3ccc(F)cc3c(=O)c2C(c2ccccc2)N1CC1CCCO1` (centres undefined): the displacement is -3.1% (inactive). In the case of `Cc1ccc(-c2ccccc2)n1-c1ccccc1C(=O)O` it was 5.6% (inactive); in that of `CC(=NCCCn1ccnc1)c1c(-c2ccccc2)[nH]n(-c2nc3ccccc3s2)c1=O`, 0.5% (inactive). Under `O=C(O)CCCN1C(=O)/C(=C/c2cccc(Br)c2)SC1=S` stands 6.7% (inactive); under `Cc1ccc(C)n1-c1ccc(CC(=O)O)cc1`, 23.3% (inactive). In the case of `CN(C)CCCNc1c2c(c(C#N)c3nc4ccccc4n13)CCC2` it was 3.6% (inactive); in that of `Cc1nc(=O)c(-c2ccccc2)c(C)n1-c1ccc(O)c(C(=O)O)c1`, -3.3% (inactive). With `Cc1nc(=O)c(-c2ccccc2)c(C)n1-c1ccccc1C(=O)O`, the displacement was 6.5% (inactive).

For `O=C1S/C(=C\c2cccs2)C(=O)N1c1cccc(Cl)c1`, the displacement is -1.3% (inactive). Under `N#CCOc1ccccc1/C=N/c1sc2c(c1C#N)CCCC2` stands -0.5% (inactive); under `O=C(O)CCN1C(=O)/C(=C/c2ccc(-c3ccc([N+](=O)[O-])cc3)o2)SC1=S`, 1.7% (inactive); under `Cc1c(NC(=O)c2ccccc2[N+](=O)[O-])cccc1-c1nc2cc(Cl)ccc2o1`, 60.1% (active). In the case of `CCOC(=O)c1c(NC(=O)c2cccnc2)sc2c1CCCC2` it was 6.4% (inactive); in that of `Cc1ccc(N2C(=O)NC(=O)/C(=C\c3ccc(I)o3)C2=O)cc1`, 6.1% (inactive); in that of `C=CCN1C(=O)/C(=C\c2ccc(OCc3ccccc3Cl)cc2)SC1=S`, 56.5% (active). In the case of `Cc1csc(NC(=O)c2ccc([N+](=O)[O-])cc2Cl)n1`, the displacement was 5.8% (inactive). Under `O=C1N=c2ccccc2=C1c1s/c(=N/N=C2/C(=O)Nc3ccccc32)n(-c2ccc(O)cc2)c1O` stands 93.6% (active). In the case of `CCOC(=O)C(=O)Nc1ccc(F)cc1`, the displacement was 5.5% (inactive). As to `Cc1ccc(-n2[nH]c(C)c(C=Nc3ccc(C)cn3)c2=O)cc1`, the displacement was 2% (inactive). In the case of `Cc1ccc(-c2cc(C(=O)N/N=C/c3cccc([N+](=O)[O-])c3)[nH]n2)cc1` it was 78.2% (active). Under `Cc1ccc(N2C(=O)c3ccc(C(=O)O)cc3C2=O)c(C)c1` stands 0.7% (inactive). In the case of `O=[N+]([O-])c1cc(-c2nnc(-c3ccc(Br)o3)o2)cc([N+](=O)[O-])c1` it was 0.4% (inactive); in that of `Cc1ccc(-c2cc(C(=O)N/N=C/c3ccc([N+](=O)[O-])cc3)[nH]n2)cc1`, 1.8% (inactive).

With `O=C(O)C1Nc2c(Cl)cc(Cl)cc2C2C=CCC12` (centres undefined), the displacement is 78% (active). Under `Cc1ccc(C)n1-c1ccc(Cl)c(C(=O)O)c1` stands 83.5% (active). Under `O=C(c1ccc(N2CCN(C(=O)c3ccccc3F)CC2)cc1)c1cccc(F)c1` stands -2.9% (inactive); under `O=C(NCCc1ccccc1)c1cnc2sccn2c1=O`, -1.6% (inactive). In the case of `N#C/C(=C\c1ccc(-c2ccc(C(=O)O)cc2)o1)C(=O)NCc1ccco1` it was -4.4% (inactive). Regarding `O=C1NC(=O)N(c2ccc(Br)cc2)C(=O)/C1=C\C=C\c1ccco1`, the displacement is -7.2% (inactive). Regarding `O=C(N/N=C/c1cccc([N+](=O)[O-])c1)c1cc(-c2ccc(Cl)cc2)n[nH]1`, the displacement is 4.6% (inactive). Under `NC1=NC(=O)/C(=C\c2ccc(-c3ccc([N+](=O)[O-])cc3)o2)S1` stands -5.8% (inactive); under `COc1ccc(C2Nc3ccccc3NC3=C2C(=O)CC(c2ccc(Cl)cc2)C3)cc1` (centres undefined), -0.1% (inactive); under `O=C1NC(=S)N(c2ccccc2F)C(=O)/C1=C/c1ccc(I)o1`, 81.7% (active). As for `CC(=O)C1=C(C)NC(SCC(N)=O)=C(C#N)C1c1cccnc1` (centres undefined), the displacement was -1.1% (inactive). In the case of `O=C(N=Nc1c(O)n(Cc2ccccc2)c2ccccc12)c1ccccc1O` it was 2.1% (inactive). Turning to `CCOC(=O)c1[nH]cnc1C(=O)Nc1ccccn1`, the displacement was -29.4% (inactive) and -2.5% (inactive). In the case of `Cc1ccc(C)n1-c1ccc(C(=O)O)c(Cl)c1` it was 33.7% (inactive).

Take `O=C(Nc1ccc2c(c1)OCCO2)c1cnc2ccccn2c1=O`: the displacement is 0.6% (inactive). Take `Cc1cc(N)ccc1-n1c(C)ccc1C`: the displacement is -2.7% (inactive). Under `N#Cc1c(NC(=O)CCN2C(=O)c3ccccc3C2=O)sc2c1CCCC2` stands 72.6% (active); under `O=C1NC(=O)N(c2ccccc2F)C(=O)/C1=C/c1ccc(I)o1`, 20.6% (inactive). Under `COc1ccccc1C=C1C(=O)NC(=S)N(c2ccccc2F)C1=O` stands 4% (inactive).
